Shown are actives, neighbours in structure and some others; about 27% of the full set was active somewhere.
CYP2C19 inh = human CYP2C19 inhibition; P33261; CYP2C19 Supersomes, luciferin-H EGE luminescence, 30 min; inhibition, % at 5 µM; 96,000 compounds, 21% hits; AID 778;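 active = CYP2C19 inhibition above a set limit at 5 µM in the primary screen, cut at about 50% in these data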
CYP2C9 act = CYP2C9 (human) activation; P11712; recombinant CYP2C9, luciferin-H conversion, luminescence; active compounds read high; factor 1 = untreated enzyme, 0 = blocked; activation factor at 5 µM; 96,000 compounds, 1.4% hits; AID 1024;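 active = activation factor of 2 or more for CYP2C9 at a 5 µM dose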
EphB4 ephrin blk = blocks human EphB4 binding to ephrin-B2; P54760; EphB4 LBD / TNYL-RAW-Alexa532 peptide, fluorescence polarization; inhibition, % at 7 µM; 97,000 compounds, 0.15% hits; AID 720;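 active = inhibition above the screen-wide mean inhibition plus 3 SD, cut at about 15% in these data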
Target sequence (P54760 whole entry, looked up, the tested form may be a part): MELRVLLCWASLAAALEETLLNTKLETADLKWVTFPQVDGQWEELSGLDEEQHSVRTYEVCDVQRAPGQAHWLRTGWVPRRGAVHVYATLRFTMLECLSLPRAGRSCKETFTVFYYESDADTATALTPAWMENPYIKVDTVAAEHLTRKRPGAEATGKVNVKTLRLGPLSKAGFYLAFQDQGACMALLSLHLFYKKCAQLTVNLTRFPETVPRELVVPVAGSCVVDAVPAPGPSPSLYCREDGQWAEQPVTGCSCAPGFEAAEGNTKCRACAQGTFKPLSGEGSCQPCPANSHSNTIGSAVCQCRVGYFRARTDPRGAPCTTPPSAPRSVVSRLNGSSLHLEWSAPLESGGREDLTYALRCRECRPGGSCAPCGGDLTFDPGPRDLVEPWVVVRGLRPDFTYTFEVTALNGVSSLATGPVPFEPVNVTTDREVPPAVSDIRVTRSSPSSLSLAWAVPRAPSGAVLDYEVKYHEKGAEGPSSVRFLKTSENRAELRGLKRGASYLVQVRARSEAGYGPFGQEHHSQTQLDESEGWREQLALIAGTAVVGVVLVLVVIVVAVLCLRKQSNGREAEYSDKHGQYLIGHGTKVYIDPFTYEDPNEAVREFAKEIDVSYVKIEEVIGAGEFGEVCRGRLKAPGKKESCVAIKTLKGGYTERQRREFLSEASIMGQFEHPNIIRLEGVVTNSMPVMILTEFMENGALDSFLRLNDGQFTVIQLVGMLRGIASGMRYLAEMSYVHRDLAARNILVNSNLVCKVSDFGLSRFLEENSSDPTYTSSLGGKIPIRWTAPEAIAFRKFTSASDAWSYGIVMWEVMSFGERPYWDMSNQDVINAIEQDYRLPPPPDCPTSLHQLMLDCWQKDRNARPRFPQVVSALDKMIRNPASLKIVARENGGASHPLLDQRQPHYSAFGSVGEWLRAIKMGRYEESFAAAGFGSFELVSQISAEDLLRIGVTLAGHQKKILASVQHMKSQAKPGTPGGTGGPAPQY
CYP2C19 act = cytochrome P450 2C19 (human) activation; 96,000 tested, under 10 active; activation factor at 5 µM; recombinant CYP2C19, luciferin-H EGE luminescence; active compounds read high; 0 = fully inhibited enzyme, 1 = untreated enzyme; AID 1025;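 active = activation factor of at least 2 at 5 µM in the primary screen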
CYP2C9 inhib = human CYP2C9 inhibition; P11712; CYP2C9 Supersomes, luciferin-H conversion, luminescence; inhibition, % at 5 µM; 96,000 compounds, 20% hits; AID 777;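 active = blocking of liver enzyme CYP2C9 beyond about 50% at 5 µM, limit read from the data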
Hits are given with their value; . = inactive; / = no result given.

SMILES	CYP2C19 inh	CYP2C9 act	EphB4 ephrin blk	CYP2C19 act	CYP2C9 inhib
COc1ccc(NC(=O)CSc2ncc(-c3ccc(F)cc3)n2Cc2ccco2)cc1	/	/	.	/	/
O=C(NCCN1CCOCC1)c1cc2ccccc2[nH]1	/	/	.	/	/
Cc1ccc2nsnc2c1S(=O)(=O)NCc1ccc2c(c1)OCO2	/	/	.	/	/
COc1ccc(Cn2nnnc2CN2CCc3ccccc3C2)cc1	87.9	.	.	.	64.4
Cc1ccccc1N(C(=O)Cc1ccsc1)C(C(=O)NC1CCCCC1)c1ccc(F)cc1 (stereo not drawn)	.	.	.	.	.
CC1CCCC(NC(=O)C2CCN(S(=O)(=O)N3CCOCC3)CC2)C1C (stereo not drawn)	.	.	.	.	.
CC(C)(CNC(=O)c1cccs1)CNC(=O)c1cccs1	57.9	.	.	.	86.2
Cc1ccc(OCC(=O)Nc2ccc(N3CCCC3)cc2)cc1C	.	.	.	.	.
CCOc1ccc(S(=O)(=O)N2CCN(c3ccccc3OC)CC2)c2cccnc12	.	.	.	.	57.9
Cc1ccc(-c2cc(C(F)F)n3ncc(C(=O)NCc4ccco4)c3n2)cc1	.	.	.	.	.
Cc1noc(C)c1COC(=O)c1cc2c(C)nn(-c3ccc(F)cc3)c2s1	.	.	/	.	.
CCOC(=O)C1=C(c2ccccc2)N(C)C(=O)NC1c1ccc(OC(F)F)c(OC)c1 (stereo not drawn)	68.9	.	.	.	83.3
Cc1oc(/C=N/NC(=O)CN(c2ccccc2Br)S(C)(=O)=O)cc1Br	/	/	.	/	/
O=C(CN1CCN(Cc2ccc(F)cc2Cl)C1=O)NCCc1ccc(Cl)cc1	.	.	.	.	67
Cc1cc(NC(=O)CSc2nc(C(C)C)nc3c2c(=O)n(C)c(=O)n3C)no1	.	.	.	.	.
Cc1cc(C)c(C(=O)CSc2nnc(-c3ccccc3Br)o2)cc1C	.	.	.	.	.
CC1CCN(CCNC(=O)c2ccc(NC(=O)C3CCCO3)cc2)CC1 (stereo not drawn)	.	.	/	.	.
C=CCc1ccccc1OCCCCN1CCCC1	.	.	/	.	.
O=C(/C=C/c1ccccc1)NCCSCc1ccccc1Cl	.	.	.	.	57.4
Cc1c(C#N)c2ccccc2n1CC(=O)NCc1cccnc1	71.2	.	.	.	54.5
O=C(CSc1nnnn1-c1cccc2ccccc12)N1CCOCC1	.	2.9	.	.	.
Cc1cccc(-c2nnc(SCc3cc(=O)[nH]c4ccccc34)n2C)c1	83.5	2.1	.	.	.
Cc1ccc(OCn2c(=O)sc3ccccc32)cc1	56	.	.	.	.
CCOC(=O)C1CCCN(Cc2ccc(OCC)cc2)C1 (stereo not drawn)	76	.	.	.	.
O=C1Nc2cc(Cl)cnc2N2CCCC12 (stereo not drawn)	.	.	/	.	83
SMILES	CYP2C19 inh	CYP2C9 act	EphB4 ephrin blk	CYP2C19 act	CYP2C9 inhib
O=C(NCc1ccccc1)c1ccc(F)c(S(=O)(=O)N2CCOCC2)c1	.	.	.	.	.
CCN(CC)S(=O)(=O)c1ccc(NC(=O)COC(=O)c2ccc(-n3nc(C)cc3C)cc2)cc1	85	.	.	.	71
COc1ccc2c(c1)[nH]c1c(=O)n(CCCn3ccnc3)cnc12	.	.	.	.	64.2
O=C(c1cccc2ccccc12)N1CCN(CC2CC=CCC2)CC1 (stereo not drawn)	.	2.6	.	.	.
COc1ccccc1N1CCN(C(=O)C(C)N(c2ccccc2)S(C)(=O)=O)CC1 (stereo not drawn)	.	.	.	.	.
COc1cccc(C(=O)Nc2ccc(F)c(F)c2F)c1	54.2	.	.	.	.
Cc1cc(NC(=O)COC(=O)c2ccc(S(=O)(=O)N3CCCc4ccccc43)cc2)no1	.	.	.	.	66
CN(C(=O)c1ccncc1)c1nnc(-c2cnccn2)s1	89	.	.	.	97
COc1ccc(C(c2nnnn2Cc2ccccc2)N2CCN(C(=O)c3ccco3)CC2)cc1OC (stereo not drawn)	.	.	.	.	.
CCOC(=O)Nc1cc(C(=O)OC)cc(C(=O)OC)c1	.	.	.	.	.
CCCC1=Nc2cc(C(=O)NCCCOCC)ccc2Sc2ccccc21	.	.	.	.	.
COc1ccc(C(=O)N2CCCCC2)cc1S(=O)(=O)Nc1cccc(C(=O)O)c1	/	/	.	/	/
CCCn1nc(C(=O)OCC(=O)c2ccc3c(c2)NC(=O)CO3)c2ccccc2c1=O	/	/	.	/	/
Cc1ccc(S(=O)(=O)n2nc(OC(=O)c3c(-c4ccccc4Cl)noc3C)cc2N)cc1	.	.	.	.	93
COc1ccc(S(=O)(=O)Nc2ccccc2C(=O)NC(C)(C)C)cc1OC	73	.	.	.	.
O=C(NCSc1ccncn1)c1ccccc1	.	.	.	.	.
CCCOc1ccc2oc(=O)c3c(c2c1)CCCN3C(=O)CN(C)Cc1ccccc1	55	.	.	.	86
Cc1ccc2[nH]c(=O)c(CN(CCc3ccccc3)C(=O)N3CCOCC3)cc2c1	.	.	.	.	.
CCCOc1nc2c(c(=O)n(C)c(=O)n2C)n1CCC	.	.	/	.	.
C=CCn1c(NCc2ccc(N(C)C)cc2)nc2ccccc21	96	.	.	.	.
Cc1ccc(CNC(=O)c2ccc(CNc3c(N4CCCC4)c(=O)c3=O)cc2)cc1	80.0	.	.	.	51.3
Cc1cnc(NC(=O)CN2CCN(c3ccccn3)CC2)s1	.	.	.	.	.
COCCn1c(SCC(=O)N2CCCCC2)nc2ccccc2c1=O	.	.	.	.	.
COc1ccc(-n2c(COc3cccc4ccccc34)nnc2SCC(=O)NCc2ccco2)cc1	.	.	.	.	55.3
CC(C)c1ccc(O)c(NC(=O)c2cccnc2)c1	70	.	.	.	.
SMILES	CYP2C19 inh	CYP2C9 act	EphB4 ephrin blk	CYP2C19 act	CYP2C9 inhib
Cc1cc2nc(C3CCCN(C(=S)Nc4ccccc4C)C3)[nH]c2cc1C (stereo not drawn)	.	.	.	.	.
O=C(COC(=O)C1COc2ccccc2O1)NC(=O)Nc1ccc2c(c1)OCCO2 (stereo not drawn)	.	.	.	.	67
O=C(C1CC(c2ccc(F)cc2)=NO1)N1CCc2ccccc2C1 (stereo not drawn)	63	.	.	.	.
CCOC(=O)C(C)n1nc(/C=C/c2ccccc2)ccc1=O (stereo not drawn)	.	.	.	.	71.1
O=C(NCC1c2ccccc2CCN1C(=O)CN1C(=O)c2ccccc2C1=O)C1CCCCC1 (stereo not drawn)	.	.	.	.	72
N#Cc1c(NC(=O)CN2CCCCC2)sc2c1CCC2	.	.	.	.	.
Cc1cc(N2CCN(C)CC2)nc2ccc(NC(=O)c3ccc(Br)o3)cc12	.	.	/	.	.
CCN1C(=O)CSc2ccc(C(=O)NCc3ccc(OC)cc3)cc21	80	.	.	.	86
O=C(NCn1cnccc1=O)c1ccccc1	.	.	.	.	.
CC(Oc1ccc(Cl)cc1Cl)C(=O)Nc1cccnc1 (stereo not drawn)	/	/	.	/	/
CCc1ccc(OCC(=O)Nc2ccc3c(c2)COC3=O)cc1	.	.	.	.	.
CC(C)CNC(=S)NC(=O)c1ccc([N+](=O)[O-])cc1	.	.	.	.	.
CCOC(=O)CN1C(=O)C2(OCCCO2)c2ccccc21	.	.	.	.	.
Cc1ccc(NC(=S)NNC(=O)c2ccccc2OC(F)F)cc1	.	.	.	.	55.9
COc1ccc(-c2nnc(SCc3nnc(-c4ccccc4)o3)n2C)cc1OC	.	.	.	.	.

Assay outcomes as filed in PubChem BioAssay.
